The structures appear in SMILES notation. About 83,000 compounds went through this panel and 20% of them were active in at least one assay; those are over-represented in the sample as a whole.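 Treatment: one concentration, 48 hours, 96-well format. Scoring: percent growth, with anything below 10 considered active.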 Unmarked numbers belong to inactive results. Active and inactive are the calls of the source.

The subject of this assay is HT29 colon. The assay is described as follows: NCI-60 one-dose screen, 48 h (100 = growth as untreated, 0 = no growth, -100 = all killed). The conditions noted are these: 10 µM unless noted. The method, then: Growth inhibition of the HT29 human tumor cell line is measured as a screen for anti-cancer activity. Cells are grown in 96 well plates and exposed to the test compound for 48 hours. Compounds are tested at a single concentration, which is 10^-5 M for most compounds. The reported endpoint is percent growth (GI% or GIPRCNT), where numbers from 0 - 100% represent growth inhibition, and numbers from -100% - 0 represent cell death. For example, a value of 40 represents 60% growth inhibition. A value of 0 means no net growth occurred over the course of the experiment. A value of -40 indicates 40% of cells at the beginning of the experiment died by the end of the experiment. A value of -100 means all cells are dead at the end of the experiment.
NCI-60 Human Tumor Cell Lines Screen was performed using the standard one-dose NCI protocol, which is described in more detail at https://dtp.cancer.gov/discovery_development/nci-60/default.htm.
Compounds with GIPRCNT values below 10 were considered active. Activity score was based on GIPRCNT using the following formula: […]
Score is 0 for GIPRCNT values of 100 or above, 50 for GIPRCNT values of 0, and 100 for GIPRCNT values of -100.
Regarding `Cn1cc(-c2nonc2-c2c[nH]c3ccc(F)cc23)c2cccnc21`, the growth is 99.3%.
Turning to `Cn1ccnc1C(=O)/C=C/c1ccccc1`, the growth was 1.12% (active).
In the case of `Cn1cccc1-c1nc2c3c(ccc2[nH]1)C(=O)c1ccccc1C3=O`, the growth was 104%.
On to `Cc1c(/C=C/[N+](=O)[O-])ccc2c1[nH]c1ccccc12`, for which the growth is 96.5%.
As to `COc1ccc(C(=O)COc2cccc(/C=C3\CSc4ccccc4C3=O)c2)cc1`, the growth is -88.2% (active).
As to `O=C1NC(=S)N[C@H]1CC(=O)n1cnc2ccccc21`, the growth is 111%.
In the case of `Nc1n[nH]c2ccc([C@@H]3Nc4ccc5[nH]ncc5c4[C@H]4C5C=CC(C5)[C@@H]34)cc12` (stereo not given in full) it was 11.5%.
To `CCOc1cc2ncc(C#N)c(Nc3ccc(OCc4cccc(F)c4)c(Cl)c3)c2cc1NC(=O)CC1CCSS1` (stereo not given) belongs 17.6%; to `CCN(CC)c1ccc(-c2cc(-c3cc(OC)c(OC)c(OC)c3)nc(N3CCOCC3)c2C#N)cc1`, 2.21% (active).
Consider `NC1=C(Cl)C(=O)c2ccc(S(N)(=O)=O)cc2C1=O`, for which the growth was -50.3% (active).
Turning to `COc1cc2nc(N3CCCC3)nc(NCC3CCCCC3)c2cc1OC`, the growth is -24.8% (active).
For the molecule `COc1ccc(CCNc2nc3c(c(=O)n(Cc4ccc(Br)cc4)c(=O)n3C)n2C)cc1OC`, the growth is 103%.
For the molecule `COc1ccc(O)c(N=Nc2nccs2)c1`, the growth was 79.7%.
Take `CCC([N+](=O)[O-])S(=O)(=O)c1ccc(C)cc1` (stereo not given): the growth was 101%.
In the case of `COc1ccc(C(=O)/C=C/c2cccnc2Nc2cc(OC)c(OC)c(OC)c2)cc1` it was 15.1%.
With `c1ccc2[nH]c(-c3ccc(Nc4nc(N5CCCC5)nc5[nH]ncc45)cc3)nc2c1`, the growth is -49.1% (active).
As for `O=C1NC(=Nc2ccc(O)cc2)S/C1=C\c1cccc(Cl)c1`, the growth is 109%.
To `O=C1NC(=O)C(c2ccc(Cl)cc2Cl)N1` (stereo not given) belongs 106%; to `CC(=O)c1nc2ccccc2n1CC(=O)c1cccc(Cl)c1`, 94%.
Consider `CC(C)(C)c1cc(/C=N\NC(=O)/C=C/C=C/c2ccc3c(c2)OCO3)c(O)c(C(C)(C)C)c1`, for which the growth is 92%.
For the molecule `COC(=O)c1ccc(Cn2cnc3c(N)ncnc32)cc1`, the growth is 98.6%.
With `O=C1Nc2ccc(Br)cc2C12Oc1ccccc1C1CC(c3ccc(F)cc3)=NN12` (stereo not given), the growth is 93.7%.
Regarding `O=S(=O)(Nc1ccc(OC(F)F)cc1)c1ccc(-c2cnc(C3CC3)o2)cc1`, the growth was 55.6%.
With `COc1cc(-c2ccc3c(c2)NC(=O)/C3=C\c2ccc[nH]2)ccc1O`, the growth is 18.9%.
Regarding `CC(=O)O[C@H]1CC[C@]2(C)[C@H]3CC=C4[C@@H]5CC(C)(C)CC[C@]5(C(=O)NCCNCCNCCN)CC[C@@]4(C)[C@]3(C)CC[C@H]2C1(C)C`, the growth is -47.7% (active).
`COc1cccc(-c2nc3sccn3c2-c2ccnc(NCCCNS(=O)(=O)c3cccc(Cl)c3)c2)c1`: the growth is 54.5%.
In the case of `CCCCC(=O)OCC1OC(n2cnc3c(=S)nc[nH]c32)C(OC(=O)CCCC)C1OC(=O)CCCC` (stereo not given) it was 27%; in that of `c1ccc(-c2cc3n4c(-c5ccccc5)nn(-c5ccccc5)c4cnc-3n2)cc1`, 44.3%.
Take `COc1cc2c(cc1-c1c(C)noc1C)ncc1nc(C3CCOCC3)n([C@H](C)COC(F)F)c12`: the growth was 24.5%.
Consider `O=c1cc(CSc2nnc(-c3ccc(F)cc3)o2)c2ccc3ccccc3c2o1`, for which the growth is 95%.
To `COc1ccc(C(=O)c2sc3nc4c(c(-c5cccnc5)c3c2N)CCCC4)cc1OC` belongs 74.3%.
In the case of `CC/C=C\C[C@H]1C/C=C2/C(=O)C=C[C@H]2C/C=C\CCCC(=O)O1`, the growth was 6.12% (active).
As for `COc1cccc(C2=NN3C(C2)c2cc(Br)cc(OC)c2OC32CCN(Cc3ccccc3)CC2)c1` (stereo not given), the growth is 108%.
On to `CC(=O)O[C@H]1CC[C@]2(C)[C@H]3CC=C4[C@@H]5CC(C)(C)CC[C@]5(C(=O)NCCNCCN)CC[C@@]4(C)[C@]3(C)CC[C@H]2C1(C)C`, for which the growth was -92.8% (active).
In the case of `CSc1ccc(-c2ccccc(=O)c2O)cc1` it was 25.7%.
`Cc1cc(N2CCCCCC2)nc(NC2CCCC(Nc3ccnc4cc(Cl)ccc34)C2)n1` (stereo not given): the growth was -82.9% (active).
Consider `FC(F)(F)Oc1ccc2nc3nc4ccc[nH]c4cc3c2c1`, for which the growth was 73.9%.
Take `NNCCc1ccc(NC(=O)CCCc2ccc(/C=C/C(=O)NO)cc2)cc1`: the growth is 66.4%.
Turning to `Nc1ccn(-c2ccc(Br)cc2)c(=O)n1`, the growth is 125%.
On to `Cc1ccc(NC(=O)C2CCC(CN3CCN(C)CC3)CC2)cc1Nc1nccc(-c2cccnc2)n1` (stereo not given), for which the growth is 100%.

Source of the values: PubChem BioAssay (NCI).
